Assay results as given in PubChem BioAssay (NCATS).
Results filed as inconclusive are left out. Unless noted, calls follow the shape of the dose curve; as a rule, active = well fitted curve in either direction with a large enough effect (not every such curve was filed as active); inconclusive = small, poorly fitted or top-dose-only effect, or another doubt; inactive = flat fitted curve, though single readings scatter.

Key:
[1] = AP1 Signaling Pathway (AID 357); conditions: ME-180 AP-1-bla reporter, EGF-induced, beta-lactamase ratio, 5 h; at 17.2 µM (top of the series) unless noted;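 also: ME-180 reporter cells stimulated with EGF at its EC50 level; % is scaled to controls: 0 for no effect and ±100 for the full control effect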
How it was run: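 Read-out was the 460nm/530nm emission ratio (excitation 405nm) after CCF4 loading for 2.5 hours at room temperature. Cells carried an AP-1-driven beta-lactamase reporter, were stimulated with EC50 EGF plus compound for 5 hours, and AC50 values came from titrations.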

[2] = NFAT Signaling Pathway (AID 444); conditions: Jurkat NFAT-bla M1, carbachol, beta-lactamase ratio, 5 h; at 17.2 µM (top of the series) unless noted;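 also: carbachol stimulus at about its EC50 of 1 µM final; % is scaled to controls: 0 for no effect and ±100 for the full control effect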
How it was run: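 Read-out: CCF4 FRET ratio (460 nm/530 nm) after 1 h RT dye loading, used for %activity and AC50 from titration series. Cells: Jurkat NFAT-β-lactamase/M1 line, treated with compound plus 1 uM carbachol for 5 h, 37 °C.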

[3] = Stat Signaling Pathway (AID 446); conditions: ME-180 SIE beta-lactamase reporter, IL-6 stimulated, 5 h; at 17.2 µM (top of the series) unless noted;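 also: ME-180 cervical cancer cells given 40 pM IL-6 alongside compound; SIE-controlled beta-lactamase reporter measured as 460/530 nm FRET emission ratio; % is scaled to controls: 0 for no effect and ±100 for the full control effect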
How it was run: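 Reporter line: ME-180 cervical carcinoma, SIE-beta-lactamase. Treatment: compound with 40 pM IL-6, 5 hrs, 37 C, in low-serum OPTI-MEM with 10 mM HEPES pH 7.3. Detection: 460/530 nm fluorescence.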

[4] = molecular target: Glucocorticoid receptor (Homo sapiens) (UniProt P04150); assay: GR-GFP Redistribution (AID 450;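 active = compounds whose dose series gives a full or clear partial fitted curve of increased nuclear translocation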; also: potency is read from the fitted curve at half-maximal effect)
Sequence of Glucocorticoid receptor (Homo sapiens) (P04150 whole entry, looked up): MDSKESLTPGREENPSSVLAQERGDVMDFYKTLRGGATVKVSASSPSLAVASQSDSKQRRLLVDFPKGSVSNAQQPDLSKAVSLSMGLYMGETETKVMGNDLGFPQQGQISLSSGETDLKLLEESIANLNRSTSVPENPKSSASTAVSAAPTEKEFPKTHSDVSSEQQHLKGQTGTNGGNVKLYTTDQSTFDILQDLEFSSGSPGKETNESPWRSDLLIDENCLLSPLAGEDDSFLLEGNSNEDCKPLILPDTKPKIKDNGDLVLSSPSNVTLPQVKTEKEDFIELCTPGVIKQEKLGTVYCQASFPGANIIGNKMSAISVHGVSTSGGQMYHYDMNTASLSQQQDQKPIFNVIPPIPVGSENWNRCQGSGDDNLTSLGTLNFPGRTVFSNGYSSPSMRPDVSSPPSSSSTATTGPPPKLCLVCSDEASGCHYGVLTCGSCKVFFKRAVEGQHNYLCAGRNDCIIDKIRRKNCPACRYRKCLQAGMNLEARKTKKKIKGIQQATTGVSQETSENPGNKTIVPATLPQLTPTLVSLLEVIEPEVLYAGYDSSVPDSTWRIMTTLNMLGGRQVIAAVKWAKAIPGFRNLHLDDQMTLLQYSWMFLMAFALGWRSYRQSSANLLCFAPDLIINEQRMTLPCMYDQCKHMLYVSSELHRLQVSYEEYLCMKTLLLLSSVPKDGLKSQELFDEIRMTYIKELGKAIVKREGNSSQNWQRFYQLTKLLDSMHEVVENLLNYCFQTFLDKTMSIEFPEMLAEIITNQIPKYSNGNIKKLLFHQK

COc1ccc(/C=C(/C#N)c2cccnc2)cc1OC
inactive: activity change, negative = inhibition [1] -13.8% | activity change, negative = inhibition [2] -0.696% | activity, negative = inhibition [3] 5.95% | Potency [4] > 20.6 µM

CC1(C)Cc2c(c(N3CCOCC3)nc3sc4c(=O)[nH]cnc4c23)CS1
inactive: activity change, negative = inhibition [1] 4.29% | activity change, negative = inhibition [2] 5.56% | activity, negative = inhibition [3] -18.3% | Potency [4] > 20.6 µM

COc1cccc(NC(=O)CC2SC(=Nc3ccccc3)NC2=O)c1 (stereo not given)
inactive: activity change, negative = inhibition [1] -10.5% | activity change, negative = inhibition [2] 2.42% | activity, negative = inhibition [3] -17.8% | Potency [4] > 20.6 µM

CCOC(=O)c1c(C)[nH]sc1=S
inactive: activity change, negative = inhibition [1] 4.4% | activity change, negative = inhibition [2] -1.05% | activity, negative = inhibition [3] -4.25% | Potency [4] > 20.6 µM

CCCCC1(C(=O)OCC)CC(CN2CCOCC2)OC1=O (stereo not given)
inactive: activity change, negative = inhibition [1] 2.64% | activity change, negative = inhibition [2] -18.1% | activity, negative = inhibition [3] 3.3% | Potency [4] > 20.6 µM

CCOc1ccc(/C(O)=C2/C(=O)C(=O)N(c3nc(C)c(C)s3)C2c2ccco2)cc1 (stereo not given)
inactive: activity change, negative = inhibition [1] -13.5% | activity change, negative = inhibition [2] 20.9% | activity, negative = inhibition [3] -19% | Potency [4] > 20.6 µM

COc1cc(C2C(C(=O)c3sc(C)nc3C)=C(O)C(=O)N2CCN(C)C)cc(OC)c1OC (stereo not given)
inactive: activity change, negative = inhibition [1] -0.396% | activity change, negative = inhibition [2] 1.9% | activity, negative = inhibition [3] 8.27% | Potency [4] > 20.6 µM

COc1ccccc1N(O)C1CC(=O)N(c2ccc(Br)cc2)C1=O (stereo not given)
inactive: activity change, negative = inhibition [1] -7.13% | activity change, negative = inhibition [2] -6.72% | activity, negative = inhibition [3] -0.749% | Potency [4] > 20.6 µM

Cc1ccc(-c2nnc(-c3cccc(Br)c3)o2)cc1
inactive: activity change, negative = inhibition [1] 14.2% | activity change, negative = inhibition [2] -11.6% | activity, negative = inhibition [3] 12.4% | Potency [4] > 20.6 µM

CCN(CC)CCN1C(=O)C(=O)/C(=C(/O)c2c(C)[nH]c(C(=O)OC)c2C)C1c1ccccc1 (stereo not given)
inactive: activity change, negative = inhibition [1] 2.47% | activity change, negative = inhibition [2] -8.53% | activity, negative = inhibition [3] -3.34% | Potency [4] > 20.6 µM

COc1ccc(OCC(O)CN2C(=O)NC(C)(C)C2=O)cc1 (stereo not given)
inactive: activity change, negative = inhibition [1] -11.2% | activity change, negative = inhibition [2] 0.93% | activity, negative = inhibition [3] 9.74% | Potency [4] > 20.6 µM

COc1ccc(OC)c(C2C(C#N)=C(N)Oc3cc(C)[nH]c(=O)c32)c1 (stereo not given)
inactive: activity change, negative = inhibition [1] -7.62% | activity change, negative = inhibition [2] -4.06% | activity, negative = inhibition [3] 3.99% | Potency [4] > 20.6 µM

COc1cccc(Cn2c(OCC3CCCO3)nc3c2c(=O)n(C)c(=O)n3C)c1 (stereo not given)
inactive: activity change, negative = inhibition [1] -4.44% | activity change, negative = inhibition [2] -8.17% | activity, negative = inhibition [3] -4.79% | Potency [4] > 20.6 µM

Cc1occc1C(=O)OCC(=O)Nc1ccc(F)cc1
inactive: activity change, negative = inhibition [1] 17.4% | activity change, negative = inhibition [2] 1.22% | activity, negative = inhibition [3] -3.3% | Potency [4] > 20.6 µM

Cc1nc2c(c(N3CCOCC3)n1)OCC(=O)N2
inactive: activity change, negative = inhibition [1] 6.3% | activity change, negative = inhibition [2] -1.47% | activity, negative = inhibition [3] 6.75% | Potency [4] > 20.6 µM

Cc1cc(-c2ccc(F)cc2)nc2cc(C(N)=O)nn12
inactive: activity change, negative = inhibition [1] -15.1% | activity change, negative = inhibition [2] -2.99% | activity, negative = inhibition [3] -7.09% | Potency [4] > 20.6 µM

Clc1ccccc1-c1nn2c(-c3ccccn3)nnc2s1
inactive: activity change, negative = inhibition [1] -2.63% | activity change, negative = inhibition [2] -11.1% | activity, negative = inhibition [3] 12.8% | Potency [4] > 20.6 µM

COc1ccc[nH]c1=O
inactive: activity change, negative = inhibition [1] 14.3% | activity change, negative = inhibition [2] -4.63% | activity, negative = inhibition [3] 3.09% | Potency [4] > 20.6 µM

COC(=O)CSc1nc2c(c(=O)n(C)c(=O)n2C)n1CCC(C)C
inactive: activity change, negative = inhibition [1] 10.4% | activity change, negative = inhibition [2] -5.51% | activity, negative = inhibition [3] 6.93% | Potency [4] > 20.6 µM

Cc1cc(C)n(C(=O)CNC(=O)CCc2ccccc2)n1
inactive: activity change, negative = inhibition [1] 8.64% | activity change, negative = inhibition [2] 9.94% | activity, negative = inhibition [3] 2.58% | Potency [4] > 20.6 µM

COc1cccc(C2C(C(=O)c3cccs3)=C(O)C(=O)N2c2cc(C)on2)c1 (stereo not given)
inactive: activity change, negative = inhibition [1] -6.29% | activity change, negative = inhibition [2] 16.2% | activity, negative = inhibition [3] -7.97% | Potency [4] > 20.6 µM

CN=C1c2c(-c3ccccc3)c3cc(OC)ccc3n2CCN1C
inactive: activity change, negative = inhibition [1] 24.6% | activity change, negative = inhibition [2] -8.39% | activity, negative = inhibition [3] -1.77% | Potency [4] > 20.6 µM

CCOC(=O)Cc1[nH]nc2c1C(c1cc(OC)ccc1OC)C(C#N)=C(N)O2 (stereo not given)
inactive: activity change, negative = inhibition [1] -11.5% | activity change, negative = inhibition [2] -0.329% | activity, negative = inhibition [3] -9.93% | Potency [4] > 20.6 µM

CN(C)c1cccc2c(S(=O)(=O)N3CCOCC3)cccc12
inactive: activity change, negative = inhibition [1] -2.48% | activity change, negative = inhibition [2] -4.98% | activity, negative = inhibition [3] 7.43% | Potency [4] > 20.6 µM

COc1ccc(-c2cc(=O)[nH]c(=O)[nH]2)cc1
inactive: activity change, negative = inhibition [1] 6.12% | activity change, negative = inhibition [2] -4.97% | activity, negative = inhibition [3] -5.47% | Potency [4] > 20.6 µM
